Results as given in the supplement of paper PMC11732987, “Enantioselective OTUD7B fragment discovery through chemoproteomics screening and high-throughput optimisation” (Communications Chemistry, 2025).

Experiments:
Assay in all cases: log2 ratio of Biotin-Ahx-Ub-VS probe labelling (fragment/DMSO); higher = less target engagement (more negative = stronger competition), active = hit call of the paper (q ≤ 0.05, log2 ratio ≤ -1)
Conditions in all cases: compound concentration: 200 uM; treatment time: 3 h
OTUD6B = target: T1, OTUD6B (UniProt Q8N6M0)
T1 sequence (whole entry): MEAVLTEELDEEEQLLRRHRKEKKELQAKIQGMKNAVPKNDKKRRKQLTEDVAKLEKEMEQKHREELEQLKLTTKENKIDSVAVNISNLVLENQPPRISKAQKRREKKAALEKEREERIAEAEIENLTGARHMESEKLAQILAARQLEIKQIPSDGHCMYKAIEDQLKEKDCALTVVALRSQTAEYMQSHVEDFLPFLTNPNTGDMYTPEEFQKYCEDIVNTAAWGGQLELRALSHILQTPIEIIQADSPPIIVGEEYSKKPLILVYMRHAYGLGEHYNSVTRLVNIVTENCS
How it was run: (§1)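 Global-median-normalised Spectronaut label-free quantities were compared by unpaired t-test, and values are average log2 ratios of fragment over vehicle. Only proteins with ≥2 unique peptides were used. HEK293T lysate (495 µg per sample) was treated in triplicate with fragment at 200 µM or vehicle for 3 h and then with Biotin-Ahx-Ub-VS at 0.5 µM final for 1 h. Labelled DUBs were then NeutrAvidin-enriched, digested with LysC and trypsin, and run by diaPASEF LC-MS/MS.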

OTUD7B = target: T2, OTUD7B (UniProt Q6GQQ9)
T2 sequence (whole entry): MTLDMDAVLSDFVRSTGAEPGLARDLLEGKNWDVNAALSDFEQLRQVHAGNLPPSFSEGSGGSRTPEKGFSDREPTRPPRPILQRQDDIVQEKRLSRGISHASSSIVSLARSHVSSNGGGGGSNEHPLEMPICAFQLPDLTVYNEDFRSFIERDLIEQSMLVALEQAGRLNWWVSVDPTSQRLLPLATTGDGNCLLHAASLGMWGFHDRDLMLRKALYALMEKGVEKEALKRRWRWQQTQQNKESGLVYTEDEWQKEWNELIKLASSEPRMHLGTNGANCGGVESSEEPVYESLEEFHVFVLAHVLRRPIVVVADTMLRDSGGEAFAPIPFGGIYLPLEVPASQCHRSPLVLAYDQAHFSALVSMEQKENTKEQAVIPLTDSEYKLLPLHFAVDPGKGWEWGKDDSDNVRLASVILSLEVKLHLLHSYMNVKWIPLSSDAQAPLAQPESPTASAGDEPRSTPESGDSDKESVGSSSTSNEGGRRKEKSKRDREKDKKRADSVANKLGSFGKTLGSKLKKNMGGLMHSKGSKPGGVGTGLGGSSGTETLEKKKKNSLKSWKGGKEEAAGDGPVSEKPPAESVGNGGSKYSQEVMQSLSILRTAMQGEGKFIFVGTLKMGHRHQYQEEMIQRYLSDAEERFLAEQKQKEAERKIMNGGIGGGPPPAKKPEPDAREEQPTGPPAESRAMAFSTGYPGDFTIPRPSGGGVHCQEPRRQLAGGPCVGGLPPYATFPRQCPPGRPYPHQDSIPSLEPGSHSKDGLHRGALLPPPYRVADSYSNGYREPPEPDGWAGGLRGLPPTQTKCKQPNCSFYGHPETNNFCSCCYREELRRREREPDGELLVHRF
How it was run: as §1

PRPF8 = PRPF8 (UniProt Q6P2Q9)
How it was run: as §1

PSMD7 = target: T3, PSMD7 (UniProt P51665)
T3 sequence (whole entry): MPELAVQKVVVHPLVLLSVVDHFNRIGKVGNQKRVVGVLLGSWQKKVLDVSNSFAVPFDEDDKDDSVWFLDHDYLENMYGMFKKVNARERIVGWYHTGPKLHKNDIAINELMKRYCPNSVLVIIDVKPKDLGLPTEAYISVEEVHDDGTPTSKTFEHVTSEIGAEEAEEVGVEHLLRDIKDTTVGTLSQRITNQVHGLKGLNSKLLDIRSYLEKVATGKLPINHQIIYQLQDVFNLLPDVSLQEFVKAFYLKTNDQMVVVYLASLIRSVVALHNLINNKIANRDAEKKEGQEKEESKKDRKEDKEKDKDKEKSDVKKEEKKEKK
How it was run: as §1

UCHL1 = UCHL1 (UniProt P09936)
How it was run: as §1

UCHL3 = target: T4, UCHL3 (UniProt P15374)
T4 sequence (whole entry): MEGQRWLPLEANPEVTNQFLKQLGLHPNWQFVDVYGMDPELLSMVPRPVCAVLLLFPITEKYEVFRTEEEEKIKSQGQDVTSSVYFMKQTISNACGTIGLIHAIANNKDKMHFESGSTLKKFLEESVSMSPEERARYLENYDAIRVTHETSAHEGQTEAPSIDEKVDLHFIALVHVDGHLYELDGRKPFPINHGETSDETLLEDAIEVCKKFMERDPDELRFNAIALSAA
How it was run: as §1

UCHL5 = target: T5, UCHL5 (UniProt Q9Y5K5)
T5 sequence (whole entry): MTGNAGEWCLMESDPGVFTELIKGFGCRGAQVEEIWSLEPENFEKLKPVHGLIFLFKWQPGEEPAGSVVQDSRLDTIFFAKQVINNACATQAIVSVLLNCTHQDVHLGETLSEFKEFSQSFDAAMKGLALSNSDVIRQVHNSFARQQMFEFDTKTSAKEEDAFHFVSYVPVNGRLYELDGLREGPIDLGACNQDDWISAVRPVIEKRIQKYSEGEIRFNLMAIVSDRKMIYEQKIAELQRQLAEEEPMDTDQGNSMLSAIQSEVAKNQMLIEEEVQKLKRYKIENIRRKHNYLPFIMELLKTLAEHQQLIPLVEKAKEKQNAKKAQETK
How it was run: as §1

USP10 = USP10 (UniProt Q14694)
How it was run: as §1

USP15 = target: T6, USP15 (UniProt Q9Y4E8)
T6 sequence (whole entry): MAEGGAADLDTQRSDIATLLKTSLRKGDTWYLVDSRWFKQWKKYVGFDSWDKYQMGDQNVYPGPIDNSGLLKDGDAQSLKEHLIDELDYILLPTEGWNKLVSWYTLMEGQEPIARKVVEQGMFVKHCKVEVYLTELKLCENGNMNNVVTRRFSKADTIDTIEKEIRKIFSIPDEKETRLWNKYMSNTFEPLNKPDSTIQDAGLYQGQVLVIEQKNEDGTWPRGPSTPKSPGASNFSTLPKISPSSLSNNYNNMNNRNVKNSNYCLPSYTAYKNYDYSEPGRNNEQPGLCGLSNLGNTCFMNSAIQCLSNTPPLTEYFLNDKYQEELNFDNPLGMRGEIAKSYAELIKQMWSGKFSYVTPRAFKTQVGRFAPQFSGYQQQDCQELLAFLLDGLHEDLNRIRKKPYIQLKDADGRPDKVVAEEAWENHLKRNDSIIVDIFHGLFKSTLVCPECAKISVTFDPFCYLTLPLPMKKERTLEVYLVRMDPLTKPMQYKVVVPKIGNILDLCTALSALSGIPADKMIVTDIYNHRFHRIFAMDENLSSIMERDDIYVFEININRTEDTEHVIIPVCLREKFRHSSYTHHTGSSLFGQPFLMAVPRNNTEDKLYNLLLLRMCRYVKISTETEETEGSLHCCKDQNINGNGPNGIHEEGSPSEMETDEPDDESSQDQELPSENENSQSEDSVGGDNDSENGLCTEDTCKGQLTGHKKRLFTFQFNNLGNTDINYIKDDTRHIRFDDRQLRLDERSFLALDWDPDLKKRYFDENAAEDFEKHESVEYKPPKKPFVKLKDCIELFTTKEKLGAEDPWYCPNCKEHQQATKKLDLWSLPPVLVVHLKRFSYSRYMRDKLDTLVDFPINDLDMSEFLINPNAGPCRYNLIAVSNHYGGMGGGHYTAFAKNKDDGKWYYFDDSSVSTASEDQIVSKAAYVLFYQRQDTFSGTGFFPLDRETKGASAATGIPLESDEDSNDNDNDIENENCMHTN
How it was run: as §1

Measured: log2 ratio of Biotin-Ahx-Ub-VS probe labelling

USP10, sequence (Q14694 whole entry): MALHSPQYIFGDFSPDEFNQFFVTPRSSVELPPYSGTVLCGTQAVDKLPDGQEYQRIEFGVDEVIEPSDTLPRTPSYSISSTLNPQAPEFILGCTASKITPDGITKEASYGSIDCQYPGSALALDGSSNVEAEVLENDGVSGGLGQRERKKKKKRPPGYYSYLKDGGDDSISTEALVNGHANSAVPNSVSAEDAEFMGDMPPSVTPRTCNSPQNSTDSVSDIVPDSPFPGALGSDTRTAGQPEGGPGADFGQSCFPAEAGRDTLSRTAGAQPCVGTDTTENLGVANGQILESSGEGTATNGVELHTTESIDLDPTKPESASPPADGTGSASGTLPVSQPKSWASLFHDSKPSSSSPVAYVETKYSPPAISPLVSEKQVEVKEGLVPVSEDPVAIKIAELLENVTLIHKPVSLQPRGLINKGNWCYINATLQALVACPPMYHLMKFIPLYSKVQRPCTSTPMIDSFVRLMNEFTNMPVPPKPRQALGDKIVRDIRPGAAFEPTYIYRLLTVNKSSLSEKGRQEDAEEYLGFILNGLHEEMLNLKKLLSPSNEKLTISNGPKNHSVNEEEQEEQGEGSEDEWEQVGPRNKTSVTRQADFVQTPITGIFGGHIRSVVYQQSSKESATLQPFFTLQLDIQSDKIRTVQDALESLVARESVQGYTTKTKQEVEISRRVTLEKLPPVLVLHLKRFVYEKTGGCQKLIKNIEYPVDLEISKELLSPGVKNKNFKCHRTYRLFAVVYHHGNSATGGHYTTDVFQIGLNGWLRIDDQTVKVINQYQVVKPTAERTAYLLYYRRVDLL
UCHL1, sequence (P09936 whole entry, looked up): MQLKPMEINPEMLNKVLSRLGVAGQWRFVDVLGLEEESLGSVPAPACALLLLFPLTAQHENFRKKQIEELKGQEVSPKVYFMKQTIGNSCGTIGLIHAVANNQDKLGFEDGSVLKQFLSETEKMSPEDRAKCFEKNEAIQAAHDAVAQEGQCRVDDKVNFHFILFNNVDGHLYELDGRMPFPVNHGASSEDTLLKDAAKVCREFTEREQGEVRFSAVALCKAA

COCC1C=CCCN1C(=O)CCl (centres undefined)
active: UCHL1 -1.94
inactive: OTUD6B -0.121 | OTUD7B -0.466 | PRPF8 -0.181 | PSMD7 -0.134 | UCHL3 -0.0426 | UCHL5 -0.167 | USP10 -0.0693 | USP15 -0.145
